Test [1] has as its target Tyrosine-protein kinase CSK (Homo sapiens) (UniProt P41240). Particulars: at 1 µM.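 Further: each value is an averaged inhibition reading.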
The target of test [2] is T1, Discoidin domain-containing receptor 2 (Homo sapiens) (UniProt Q16832).
T1 sequence (whole entry): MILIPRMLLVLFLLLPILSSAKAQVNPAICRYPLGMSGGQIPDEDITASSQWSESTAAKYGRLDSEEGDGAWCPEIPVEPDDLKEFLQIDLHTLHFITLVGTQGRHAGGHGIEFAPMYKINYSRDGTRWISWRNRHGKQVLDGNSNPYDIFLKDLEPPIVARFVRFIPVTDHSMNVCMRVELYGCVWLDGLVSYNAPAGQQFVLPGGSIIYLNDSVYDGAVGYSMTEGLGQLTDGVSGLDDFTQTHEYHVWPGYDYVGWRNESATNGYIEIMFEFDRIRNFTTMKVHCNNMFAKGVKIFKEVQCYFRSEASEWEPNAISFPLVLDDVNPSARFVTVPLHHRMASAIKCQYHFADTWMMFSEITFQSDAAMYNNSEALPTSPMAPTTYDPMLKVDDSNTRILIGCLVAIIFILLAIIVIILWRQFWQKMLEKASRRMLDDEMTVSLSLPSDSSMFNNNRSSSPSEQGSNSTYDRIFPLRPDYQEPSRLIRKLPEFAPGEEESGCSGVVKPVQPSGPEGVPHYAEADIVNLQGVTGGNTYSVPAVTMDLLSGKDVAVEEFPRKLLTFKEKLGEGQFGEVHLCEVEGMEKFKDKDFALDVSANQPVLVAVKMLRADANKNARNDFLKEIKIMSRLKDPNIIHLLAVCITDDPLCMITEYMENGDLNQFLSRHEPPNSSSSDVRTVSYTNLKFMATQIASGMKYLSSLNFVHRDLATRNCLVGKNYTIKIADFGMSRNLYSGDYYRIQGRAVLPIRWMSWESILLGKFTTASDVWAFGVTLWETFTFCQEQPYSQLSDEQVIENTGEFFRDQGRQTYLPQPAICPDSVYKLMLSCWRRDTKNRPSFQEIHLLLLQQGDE
The settings on record: at 0.1 µM.

Test [3] deals with T1, Discoidin domain-containing receptor 2 (Homo sapiens). The settings on record: at 1 µM.
The target in test [4] is Epidermal growth factor receptor (Homo sapiens) (UniProt P00533). The settings on record: at 0.1 µM.
The target is the same in test [5]. The settings on record: at 1 µM.
Test [6] relates to Epidermal growth factor receptor (Homo sapiens), P00533 [L858R]. Particulars: at 0.1 µM.
Test [7] has the same test system. The settings on record: at 1 µM.
In test [8] the test system is Epidermal growth factor receptor (Homo sapiens), P00533 [L861Q]. Particulars: at 0.1 µM.
Test [9] shares this test system. The settings on record: at 1 µM.
The subject of test [10] is Epidermal growth factor receptor (Homo sapiens), P00533 [T790M]. The settings on record: at 0.1 µM.
Test [11] shares this test system. Particulars: at 1 µM.
For test [12], the system named is Epidermal growth factor receptor (Homo sapiens), P00533 [L858R,T790M]. Particulars: at 0.1 µM.
For test [13] the test system is unchanged. Particulars: at 1 µM.
Test [14] has as its target Ephrin type-A receptor 2 (Homo sapiens) (UniProt P29317). The settings on record: at 0.1 µM.
Test [15] shares this target. Particulars: at 1 µM.
Test [16] has as its target T2, Ephrin type-A receptor 3 (Homo sapiens) (UniProt P29320).
T2 sequence (whole entry): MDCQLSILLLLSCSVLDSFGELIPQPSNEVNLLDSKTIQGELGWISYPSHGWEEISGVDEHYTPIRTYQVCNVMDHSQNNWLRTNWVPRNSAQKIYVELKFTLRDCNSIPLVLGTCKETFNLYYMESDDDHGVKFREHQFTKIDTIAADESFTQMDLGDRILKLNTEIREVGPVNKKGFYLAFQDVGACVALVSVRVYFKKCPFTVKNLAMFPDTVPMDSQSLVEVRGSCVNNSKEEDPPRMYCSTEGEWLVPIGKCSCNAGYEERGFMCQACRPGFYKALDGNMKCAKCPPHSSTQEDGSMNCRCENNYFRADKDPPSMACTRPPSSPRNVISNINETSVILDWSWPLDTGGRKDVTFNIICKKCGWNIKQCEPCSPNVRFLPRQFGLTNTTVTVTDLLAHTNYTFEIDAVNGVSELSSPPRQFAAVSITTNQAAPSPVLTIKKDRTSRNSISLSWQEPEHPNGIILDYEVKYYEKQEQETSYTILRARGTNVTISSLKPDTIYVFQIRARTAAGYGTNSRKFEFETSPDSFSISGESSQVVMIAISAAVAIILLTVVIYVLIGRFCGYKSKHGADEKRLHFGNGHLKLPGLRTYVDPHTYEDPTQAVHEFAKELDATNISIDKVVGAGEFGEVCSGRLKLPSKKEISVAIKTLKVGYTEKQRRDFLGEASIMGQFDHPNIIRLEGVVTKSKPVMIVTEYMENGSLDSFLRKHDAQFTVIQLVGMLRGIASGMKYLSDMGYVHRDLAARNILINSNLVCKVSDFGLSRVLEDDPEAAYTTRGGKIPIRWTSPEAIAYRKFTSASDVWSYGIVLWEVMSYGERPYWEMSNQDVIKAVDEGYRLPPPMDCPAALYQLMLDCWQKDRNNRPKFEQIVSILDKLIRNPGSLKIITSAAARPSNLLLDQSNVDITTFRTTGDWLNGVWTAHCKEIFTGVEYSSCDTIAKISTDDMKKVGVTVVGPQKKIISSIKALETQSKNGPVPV
Particulars: at 0.1 µM.

The target in test [17] is T2, Ephrin type-A receptor 3 (Homo sapiens). Particulars: at 1 µM.
For test [18], the target named is Ephrin type-A receptor 4 (Homo sapiens) (UniProt P54764). Particulars: at 0.1 µM.
The target is the same in test [19]. Particulars: at 1 µM.
The target in test [20] is T3, Ephrin type-B receptor 2 (Homo sapiens) (UniProt P29323).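 Further: reported as mean inhibition of EPHB2, from the GSK PKIS dataset.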
T3 sequence (whole entry): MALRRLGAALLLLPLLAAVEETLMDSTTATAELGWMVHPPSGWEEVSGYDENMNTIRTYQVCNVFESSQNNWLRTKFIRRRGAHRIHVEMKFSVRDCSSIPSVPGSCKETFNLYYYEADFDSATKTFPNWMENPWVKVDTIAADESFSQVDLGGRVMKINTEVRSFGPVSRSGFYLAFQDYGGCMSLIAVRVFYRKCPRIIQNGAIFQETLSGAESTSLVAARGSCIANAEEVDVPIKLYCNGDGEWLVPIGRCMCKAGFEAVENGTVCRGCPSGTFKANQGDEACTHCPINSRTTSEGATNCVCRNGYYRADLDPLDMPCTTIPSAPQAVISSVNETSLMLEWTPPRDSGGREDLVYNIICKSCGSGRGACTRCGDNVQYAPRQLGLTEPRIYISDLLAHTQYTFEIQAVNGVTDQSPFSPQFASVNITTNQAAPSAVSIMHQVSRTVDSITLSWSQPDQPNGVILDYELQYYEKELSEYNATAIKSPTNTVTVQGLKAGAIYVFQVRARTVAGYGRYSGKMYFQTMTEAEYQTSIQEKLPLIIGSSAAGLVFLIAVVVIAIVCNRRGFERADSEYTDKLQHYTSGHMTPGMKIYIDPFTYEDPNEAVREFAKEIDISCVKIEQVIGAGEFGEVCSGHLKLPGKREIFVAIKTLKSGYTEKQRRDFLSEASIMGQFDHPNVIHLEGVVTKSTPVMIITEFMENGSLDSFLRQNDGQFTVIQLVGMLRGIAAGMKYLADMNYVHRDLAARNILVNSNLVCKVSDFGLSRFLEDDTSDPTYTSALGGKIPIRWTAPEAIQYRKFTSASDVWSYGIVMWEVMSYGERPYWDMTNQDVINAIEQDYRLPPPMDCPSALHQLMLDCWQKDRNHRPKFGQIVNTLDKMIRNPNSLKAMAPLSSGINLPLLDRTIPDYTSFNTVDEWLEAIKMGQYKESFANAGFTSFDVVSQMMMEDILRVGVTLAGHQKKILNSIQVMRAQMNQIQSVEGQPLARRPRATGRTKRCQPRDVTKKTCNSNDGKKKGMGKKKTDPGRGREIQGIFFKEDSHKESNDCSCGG
Particulars: at 0.1 µM.

Sequence of Epidermal growth factor receptor (Homo sapiens), P00533 [L858R,T790M] (P00533 whole entry T790M/L858R, looked up): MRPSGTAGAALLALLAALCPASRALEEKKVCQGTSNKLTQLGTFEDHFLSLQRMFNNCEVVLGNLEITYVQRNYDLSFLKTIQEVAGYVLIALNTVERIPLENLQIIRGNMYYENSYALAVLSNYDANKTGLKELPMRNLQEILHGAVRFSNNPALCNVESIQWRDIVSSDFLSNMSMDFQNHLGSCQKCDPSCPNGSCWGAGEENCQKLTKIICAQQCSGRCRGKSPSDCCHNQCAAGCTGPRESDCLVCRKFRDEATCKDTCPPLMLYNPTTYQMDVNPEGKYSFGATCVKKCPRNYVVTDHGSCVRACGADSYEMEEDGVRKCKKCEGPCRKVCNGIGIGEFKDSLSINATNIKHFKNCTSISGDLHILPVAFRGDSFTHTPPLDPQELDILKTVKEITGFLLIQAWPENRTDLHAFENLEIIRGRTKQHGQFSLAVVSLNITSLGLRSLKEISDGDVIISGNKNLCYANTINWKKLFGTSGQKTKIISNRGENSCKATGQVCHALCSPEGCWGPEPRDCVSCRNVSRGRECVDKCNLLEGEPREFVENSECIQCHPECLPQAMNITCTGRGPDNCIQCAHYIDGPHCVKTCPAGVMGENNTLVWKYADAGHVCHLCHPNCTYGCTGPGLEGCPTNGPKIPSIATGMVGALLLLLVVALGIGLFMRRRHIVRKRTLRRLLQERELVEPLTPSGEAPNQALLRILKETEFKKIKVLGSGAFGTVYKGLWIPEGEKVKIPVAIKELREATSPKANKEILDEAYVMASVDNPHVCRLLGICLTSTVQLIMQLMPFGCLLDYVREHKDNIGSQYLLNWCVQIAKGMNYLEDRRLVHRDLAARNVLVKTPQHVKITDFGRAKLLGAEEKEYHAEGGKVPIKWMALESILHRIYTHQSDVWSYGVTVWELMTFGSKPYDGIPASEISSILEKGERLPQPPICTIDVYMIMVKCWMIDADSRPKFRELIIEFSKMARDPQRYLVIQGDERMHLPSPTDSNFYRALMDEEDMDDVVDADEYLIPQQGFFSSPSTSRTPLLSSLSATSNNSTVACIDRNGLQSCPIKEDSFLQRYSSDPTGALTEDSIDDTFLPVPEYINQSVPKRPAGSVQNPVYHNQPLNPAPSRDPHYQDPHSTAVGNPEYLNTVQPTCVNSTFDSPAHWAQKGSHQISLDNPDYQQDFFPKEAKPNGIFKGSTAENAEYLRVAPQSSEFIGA
Sequence of Epidermal growth factor receptor (Homo sapiens), P00533 [L861Q] (P00533 whole entry L861Q): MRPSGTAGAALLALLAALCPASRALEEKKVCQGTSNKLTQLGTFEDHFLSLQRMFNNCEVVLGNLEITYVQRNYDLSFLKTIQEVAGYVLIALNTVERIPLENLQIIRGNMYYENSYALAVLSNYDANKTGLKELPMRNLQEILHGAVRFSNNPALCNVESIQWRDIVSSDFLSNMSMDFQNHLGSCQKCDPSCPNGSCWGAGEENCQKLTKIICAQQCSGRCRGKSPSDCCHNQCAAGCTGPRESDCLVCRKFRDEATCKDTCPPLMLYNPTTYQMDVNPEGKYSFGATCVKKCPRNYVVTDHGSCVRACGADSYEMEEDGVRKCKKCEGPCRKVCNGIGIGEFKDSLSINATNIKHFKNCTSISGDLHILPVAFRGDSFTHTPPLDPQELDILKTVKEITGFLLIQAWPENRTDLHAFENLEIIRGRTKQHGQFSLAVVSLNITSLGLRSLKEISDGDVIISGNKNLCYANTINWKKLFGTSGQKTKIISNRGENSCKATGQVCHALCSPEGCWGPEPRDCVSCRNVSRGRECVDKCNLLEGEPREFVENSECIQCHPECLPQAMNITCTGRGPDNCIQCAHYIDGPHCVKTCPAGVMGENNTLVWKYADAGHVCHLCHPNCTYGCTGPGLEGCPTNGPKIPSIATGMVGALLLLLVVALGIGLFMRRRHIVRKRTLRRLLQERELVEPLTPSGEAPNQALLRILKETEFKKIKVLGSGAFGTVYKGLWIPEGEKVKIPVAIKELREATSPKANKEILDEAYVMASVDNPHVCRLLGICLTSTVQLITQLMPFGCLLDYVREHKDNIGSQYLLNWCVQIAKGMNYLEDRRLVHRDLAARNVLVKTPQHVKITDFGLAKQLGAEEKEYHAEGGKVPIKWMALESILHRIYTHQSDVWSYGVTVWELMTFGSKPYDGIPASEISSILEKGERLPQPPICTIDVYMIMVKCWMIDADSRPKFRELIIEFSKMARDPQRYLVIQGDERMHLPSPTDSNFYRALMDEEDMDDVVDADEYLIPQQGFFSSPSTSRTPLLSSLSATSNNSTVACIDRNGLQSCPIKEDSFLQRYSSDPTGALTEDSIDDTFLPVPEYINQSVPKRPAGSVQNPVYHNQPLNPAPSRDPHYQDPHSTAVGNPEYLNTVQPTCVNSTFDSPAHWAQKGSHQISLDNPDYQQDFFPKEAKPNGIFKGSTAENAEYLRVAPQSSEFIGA
Sequence of Ephrin type-A receptor 2 (Homo sapiens) (P29317 whole entry): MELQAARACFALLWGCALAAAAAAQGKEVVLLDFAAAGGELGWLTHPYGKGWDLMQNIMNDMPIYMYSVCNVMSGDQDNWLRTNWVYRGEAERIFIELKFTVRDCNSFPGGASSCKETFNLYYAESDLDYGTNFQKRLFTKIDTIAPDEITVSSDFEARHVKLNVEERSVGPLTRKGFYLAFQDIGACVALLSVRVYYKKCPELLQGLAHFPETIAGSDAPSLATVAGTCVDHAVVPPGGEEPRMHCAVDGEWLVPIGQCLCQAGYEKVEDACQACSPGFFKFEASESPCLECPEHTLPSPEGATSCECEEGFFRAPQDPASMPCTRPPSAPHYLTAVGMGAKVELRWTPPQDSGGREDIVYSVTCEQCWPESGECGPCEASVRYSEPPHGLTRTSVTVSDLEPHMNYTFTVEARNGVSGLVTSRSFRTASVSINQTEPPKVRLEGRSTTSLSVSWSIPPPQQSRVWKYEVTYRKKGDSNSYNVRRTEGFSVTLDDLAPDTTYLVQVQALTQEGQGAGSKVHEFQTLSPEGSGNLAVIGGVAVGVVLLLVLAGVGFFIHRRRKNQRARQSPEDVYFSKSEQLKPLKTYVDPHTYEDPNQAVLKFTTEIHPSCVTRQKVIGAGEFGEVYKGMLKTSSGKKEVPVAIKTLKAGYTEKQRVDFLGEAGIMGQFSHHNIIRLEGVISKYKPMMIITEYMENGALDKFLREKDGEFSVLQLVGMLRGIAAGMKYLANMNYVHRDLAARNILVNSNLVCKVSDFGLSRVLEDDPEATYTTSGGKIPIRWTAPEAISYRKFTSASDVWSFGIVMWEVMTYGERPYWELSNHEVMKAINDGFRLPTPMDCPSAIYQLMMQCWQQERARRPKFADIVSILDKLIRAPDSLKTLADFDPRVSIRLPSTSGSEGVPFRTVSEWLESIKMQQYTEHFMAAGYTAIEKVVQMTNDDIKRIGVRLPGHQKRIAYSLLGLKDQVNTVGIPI
Sequence of Epidermal growth factor receptor (Homo sapiens), P00533 [T790M] (P00533 whole entry T790M): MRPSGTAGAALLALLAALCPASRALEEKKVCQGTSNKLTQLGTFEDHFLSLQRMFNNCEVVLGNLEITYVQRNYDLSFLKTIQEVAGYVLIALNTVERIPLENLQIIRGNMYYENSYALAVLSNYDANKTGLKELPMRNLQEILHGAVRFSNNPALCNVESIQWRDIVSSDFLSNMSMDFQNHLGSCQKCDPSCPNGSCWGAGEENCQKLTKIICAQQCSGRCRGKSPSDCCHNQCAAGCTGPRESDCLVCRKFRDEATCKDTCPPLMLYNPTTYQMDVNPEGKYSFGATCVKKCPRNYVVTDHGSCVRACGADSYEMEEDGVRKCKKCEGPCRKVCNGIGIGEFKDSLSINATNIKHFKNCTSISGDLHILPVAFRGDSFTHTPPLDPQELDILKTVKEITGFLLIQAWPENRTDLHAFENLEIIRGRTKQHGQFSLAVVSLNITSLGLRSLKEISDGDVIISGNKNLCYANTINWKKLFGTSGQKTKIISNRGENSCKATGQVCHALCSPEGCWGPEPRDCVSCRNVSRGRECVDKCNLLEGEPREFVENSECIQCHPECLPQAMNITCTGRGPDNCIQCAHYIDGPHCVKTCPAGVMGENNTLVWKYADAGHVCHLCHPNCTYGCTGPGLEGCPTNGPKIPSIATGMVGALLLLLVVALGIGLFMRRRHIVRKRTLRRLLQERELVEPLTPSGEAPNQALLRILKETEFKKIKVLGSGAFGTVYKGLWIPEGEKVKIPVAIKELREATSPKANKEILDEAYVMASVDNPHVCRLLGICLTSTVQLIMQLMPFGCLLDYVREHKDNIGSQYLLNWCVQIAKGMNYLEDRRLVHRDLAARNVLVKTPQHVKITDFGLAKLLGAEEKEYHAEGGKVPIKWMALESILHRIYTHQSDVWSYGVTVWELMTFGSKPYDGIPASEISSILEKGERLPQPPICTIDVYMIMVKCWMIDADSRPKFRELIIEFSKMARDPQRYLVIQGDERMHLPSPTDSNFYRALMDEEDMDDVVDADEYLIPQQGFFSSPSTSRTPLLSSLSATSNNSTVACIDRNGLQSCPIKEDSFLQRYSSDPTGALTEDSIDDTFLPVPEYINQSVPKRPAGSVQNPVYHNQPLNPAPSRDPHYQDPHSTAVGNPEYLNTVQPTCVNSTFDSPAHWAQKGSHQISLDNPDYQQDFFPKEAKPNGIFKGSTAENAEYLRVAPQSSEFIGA
Sequence of Tyrosine-protein kinase CSK (Homo sapiens) (P41240 2-450 limits assumed): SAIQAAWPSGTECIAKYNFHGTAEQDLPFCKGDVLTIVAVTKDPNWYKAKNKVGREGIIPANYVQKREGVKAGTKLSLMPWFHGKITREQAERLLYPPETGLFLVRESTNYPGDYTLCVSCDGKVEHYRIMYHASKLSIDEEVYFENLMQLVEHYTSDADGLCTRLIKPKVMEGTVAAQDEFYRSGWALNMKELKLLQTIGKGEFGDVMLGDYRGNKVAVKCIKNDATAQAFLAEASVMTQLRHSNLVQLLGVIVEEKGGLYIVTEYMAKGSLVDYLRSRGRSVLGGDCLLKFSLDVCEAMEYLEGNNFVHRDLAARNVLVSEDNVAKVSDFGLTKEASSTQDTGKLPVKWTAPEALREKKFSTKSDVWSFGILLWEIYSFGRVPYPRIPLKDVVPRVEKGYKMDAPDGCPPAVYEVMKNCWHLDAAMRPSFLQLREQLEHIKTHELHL

`NC(=O)c1ccc(Oc2nccc(-c3c(-c4ccc(F)cc4)ncn3C3CCNCC3)n2)cc1`: the inhibition in [1] worked out at 4.26%; in test [2], 0.13%; in test [3], 0.3%; in test [4] it was 0.48%; in test [5], 1.21%; in test [6] it was 3.13%. Besides, the inhibition is 2.9% in test [7]; 2.71% in test [8]; 5.43% in test [9]; 2.31% in [10]; 4.36% in test [11]; 3.71% in [12]. Further, the inhibition in test [13] is 1.81%; in test [14], 2.58%; in [15], 1.73%; in test [16], 2.37%; in test [17] it was 5.3%; in test [18], 8.5%. For the same compound, the figures for the inhibition in test [19] and in test [20] were 11% and 8.08%, respectively.
As for `C[C@@H](Oc1cc(-n2cnc3ccc(OC4CCN(C)CC4)cc32)sc1C(N)=O)c1ccccc1Cl`, the inhibition is 5.07% in test [1]; 1.72% in test [2]; 4.56% in [3]; 0.49% in [4]; 3.58% in [5]; 1.45% in [6]. Also, the inhibition in test [7] amounted to 3.56%; in test [8] it was 2.71%; in [9], 4.46%; in test [10], 0.91%; in [11], 1.48%; in [12], 1.1%. Further, the inhibition is 6.15% in [13]; -2.62% in test [14]; -3.66% in [15]; -0.17% in test [16]; -0.53% in test [17]; 7.06% in test [18]. Further, the inhibition in test [19] was found to be 9.83%; in test [20] it was 7.8%.
With `COc1cc(Nc2ncc3c(C)nc(-c4cccc(Oc5ccccc5)c4)n3n2)cc(OC)c1OC`, the inhibition in test [1] is 0.83%; in test [2], 1.95%; in test [3] it was 0.6%; in [4] it was -0.83%; in test [5] it was 3.44%; in [6], 2.38%. Moreover, the inhibition is 1.65% in test [7]; 0.98% in [8]; -0.89% in [9]; 1.28% in test [10]; -1.01% in test [11]; 1.23% in test [12]. For the same compound, the inhibition in test [13] was -0.96%; in test [14], 1.16%; in test [15] it was -0.33%; in [16] it was 3.2%; in test [17], 1.56%; in test [18] it was 5.4%. For the same compound, the inhibition amounted to 3.74% in test [19] and 4.87% in [20].
Turning to `O=C1Nc2ccc(I)cc2C1=Cc1cc(Br)c(O)c(Br)c1`, the inhibition in [1] is 4.94%; in test [2] it was 1.45%; in [3], 3.44%; in test [4], 2.85%; in test [5], -1.18%; in test [6], -1.9%. The inhibition in test [7] was 2.8%; in [8] it was 2.43%; in test [9], 3.74%; in [10] it was 0.08%; in [11], 1.77%; in test [12], -1.49%. Besides, the inhibition in test [13] was -1.12%; in test [14], 1.35%; in test [15] it was 1.12%; in test [16], 1.79%; in [17], 4.64%; in [18], 7.31%. Further, the inhibition in test [19] stood at 9.77%; in test [20], 5.47%.
As to `NS(=O)(=O)c1ccc(N/N=C2\C(=O)Nc3ccc(C(=O)NCCCn4ccnc4)cc32)cc1`, the inhibition in [1] worked out at 6.51%; in [2], 0.72%; in test [3] it was 1.93%; in test [4], 3.44%; in [5] it was 5.59%; in [6], 0.2%. Besides, the inhibition was determined as 6.95% in test [7]; 1.73% in test [8]; 5.08% in test [9]; 2.53% in test [10]; 5.05% in test [11]; 1.54% in test [12]. The inhibition in [13] is 4.72%; in test [14] it was 0.32%; in test [15], 2.41%; in test [16] it was 1.95%; in test [17], 4.65%; in test [18], 9.78%. The inhibition came to 18.2% in test [19] and 5.33% in test [20].

The values are drawn from ChEMBL document CHEMBL1961873, “Compounds: GSK PKIS; Assays: Nanosyn kinase panel” (2012).
